# Laboratory results: the supplement of paper PMC3334620
# Whole data set: some 33,000 sequences, median “E-score (-0.5 to 0.5)” near -0.04, cut for the highest 2% near 0.36. The sample holds the highest values, similar sequences and a random draw of the others, so the mix is not that of the screen.
# Target: T1, Hmlalpha2 (UniProt P0CY09)
# T1 sequence: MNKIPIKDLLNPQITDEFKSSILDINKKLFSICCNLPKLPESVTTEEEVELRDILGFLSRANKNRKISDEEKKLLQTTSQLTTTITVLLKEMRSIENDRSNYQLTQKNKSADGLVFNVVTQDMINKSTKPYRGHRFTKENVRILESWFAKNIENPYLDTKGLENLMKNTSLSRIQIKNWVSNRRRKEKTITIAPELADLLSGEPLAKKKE
# Test: PBM E-score (8-mer binding enrichment) (E-score (-0.5 to 0.5)); higher = stronger / more preferred TF binding
# Conditions: protein concentration: 200 nM; construct: GST-full length
# How it was run: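 Yeast transcription factors carrying a GST tag, as full-length proteins or DNA-binding domains, were produced by PURExpress in vitro transcription/translation. About 100-200 nM protein was applied to universal all-10-mer Agilent arrays, double-stranded by primer extension on fresh or once-stripped slides. Bound protein was detected with fluorescent anti-GST, and scans were normalised with masliner. The Universal PBM Analysis Suite gave each ungapped eight-base word, pooled with its reverse complement, an E-score, a modified Wilcoxon-Mann-Whitney statistic.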
row,Sequence,PBM E-score
1,CTGTACAC,0.291
2,GCTTTGAC,0.074
3,GCTATGCA,-0.0142
4,ACAATTTA,0.173
5,ATAATACA,0.38
6,ATCACACC,-0.0635
7,CCGTTTAC,0.259
8,CGTGTTAG,0.431
9,GTGATCAC,-0.229
10,CTGTATAC,0.247
11,ACATGTTC,0.371
12,CGGAACCC,-0.13
13,CCGCTCCC,-0.362
14,GTAATAGA,0.257
15,ACCATGGT,-0.0519
16,GGTATTAA,0.083
17,AACGCGTG,0.336
18,TGCGTAAA,0.441
19,CCGGCAGC,-0.36
20,CGGATATC,-0.0199
21,ACAACCAT,0.278
22,TAAATGTA,0.38

row,Sequence,PBM E-score
1,GCATAAGC,0.119
2,GATACACA,0.214
3,CTTCACCA,-0.283
4,CGTGTAGA,0.482
5,CATGAGGC,-0.166
6,GTTAACAA,0.366
7,ACACACCA,0.369
8,ACGACCCA,-0.0906
9,AGTAATCA,0.199
10,AATCGTAC,0.102
11,CCTGTTAG,0.0951
12,ACCACGGT,-0.134
13,GGGAGAGA,-0.33
14,AACCCGAT,0.0593
15,GGAAGGTA,-0.132
16,CACGTGTA,0.444
17,AAGTACAG,0.0583
18,ACATGCTG,0.377
19,ATCTACTC,0.00965
20,AAGGAGCA,-0.237
21,GAAGGCCA,-0.38
22,TAACACTA,0.316

row,Sequence,PBM E-score
1,CATGTCAA,0.44
2,CCCCCGTA,-0.247
3,TATACATA,0.445
4,TGCTCTAA,-0.134
5,CGGTAATA,-0.00682
6,CCTAGGAA,-0.125
7,TATCAACA,0.365
8,GGCGGTGA,-0.163
9,GCCATTTA,0.00861
10,CAGCCTTC,-0.301
11,AGGTACAT,0.288
12,ATACGGTG,-0.0688
13,CTGTAGAC,0.104
14,GAATGCTC,-0.225
15,ATGCGAGG,-0.117
16,ACTTAACA,0.388
17,CAACTGCG,-0.126
18,GGTAATAC,0.173
19,CTTCTGCA,-0.0586
20,CCCGATAC,-0.0785
21,TCACCGAA,0.0184
22,GTGACACA,0.142

row,Sequence,PBM E-score
1,ATGTACAT,0.457
2,GTTTACTA,0.356
3,ACACGCTC,0.399
4,ACTCTACT,0.0373
5,GTAAACAC,0.416
6,AACGCAGG,0.0539
7,CCTGTAAA,0.328
8,TCGTTTAA,0.293
9,ACGTGTCT,0.193
10,ATGTGTGG,0.0473
11,CCAAGCGC,-0.0307
12,GTGTAACA,0.411
13,ATGAGGAA,0.0377
14,GCGACCAA,-0.0947
15,CCCTTAAC,-0.0469
16,ATGAACAT,0.323
17,ATTAACCC,0.0714
18,AGCACGAT,0.147
19,ATGGCGCC,-0.249
20,AAGACACA,0.183
21,TAAGCAGA,0.00375
22,CCATGAAC,-0.0422

row,Sequence,PBM E-score
1,ACACGGAA,0.376
2,ACTATCTG,-0.156
3,CTTACAGA,0.0289
4,CCTACACA,0.266
5,ACTACAGA,0.119
6,CTCATGGA,-0.142
7,ATCATGTA,0.472
8,CCTAGCGC,-0.102
9,AGCAATCG,0.108
10,GATCAACA,0.341
11,CGCACCGC,-0.177
12,ACACGGTA,0.366
13,AGTAGAGG,-0.226
14,CAAGGTCC,-0.193
15,ATACACAT,0.399
16,CACATGCC,0.209
17,CGATTACA,0.461
18,AAGATACC,-0.0459
19,GTAATGTA,0.413
20,GCGTGTTA,0.46
21,CTCTGACA,0.132
